In PubChem BioAssay:
Calls of active or inactive are those of the source.

How the values were obtained:
[1] = test system: wheat germ agglutinin (Triticum aestivum), Alexa647-labelled; assay: Alexa647-WGA lectin binding to printed small molecules – biochemical, small-molecule microarray, 635/667 nm fluorescence, artefact control for SMM control-protein annotation, profiling panel (AID 1140); settings: WGA-A647 binding, 635 nm fluorescence, higher = more signal;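 note: score merges 667 nm feature emission with signal to noise over triplicate slides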
[2] = molecular target: Luciferin 4-monooxygenase (Photinus pyralis) (UniProt P08659); assay: inhibition of purified Photinus pyralis luciferase – biochemical, luminescence, purified enzyme, 2006 set, primary screen (AID 1141); settings: purified firefly luciferase, SteadyGlo luminescence, 30 min; higher = more signal, called active from +8 up or from −8 down;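 note: cell-free assay with purified firefly luciferase at 100 ng per well in PBS; test concentration not given here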
[3] = test system: Wnt5a (protein binding on small-molecule microarray); assay: small molecules binding Wnt5a protein – biophysical, small-molecule microarray, 635/667 nm fluorescence, primary screen (AID 1142); settings: 635 nm fluorescence, higher = more signal;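 note: fluorescence read at 667 nm with signal to noise per printed feature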
[4] = ATP-based viability of Huh7 replicon cells – cell-based, CellTiter-Glo luminescence, basal, 48 h, cytotoxicity control for HCV replication inhibitor project, primary screen (AID 1143); settings: higher = more signal, called active from +8 up or from −8 down;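 note: Huh7 hepatoma cells carrying a hepatitis C replication reporter with no stimulus; test concentration not given here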
[5] = basal CRE-LacZ reporter activity in PC12 – cell-based, unstimulated, primary screen (AID 1145); settings: no forskolin, luminescence, 4.5 h, higher = more signal, called active from +8 up or from −8 down
[6] = forskolin-driven CRE-LacZ activity in PC12 – cell-based, CRE-LacZ reporter, forskolin-stimulated, primary screen (AID 1146); settings: luminescence, 4.5 h, higher = more signal, called active from +8 up or from −8 down;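 note: PC12 cells with 6xCRE LacZ reporter stimulated by forskolin 10 µM; beta-galactosidase reporter signal reflecting CREB driven transcription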
[7] = molecular target: Streptavidin (Streptomyces avidinii) (UniProt P22629); assay: compounds binding control protein streptavidin – biophysical, small-molecule microarray, 635/667 nm fluorescence, artefact control for SMM compound annotation, primary screen (AID 1147); settings: higher = more signal;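 note: signal reflects streptavidin binding to arrayed compounds as a control protein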
[8] = probe aInhba binding on compound microarray – biochemical, small-molecule microarray, 635/667 nm fluorescence, primary screen (AID 1148); settings: higher = more signal;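 note: score merges 667nm spot fluorescence with signal-to-noise for antibody binding to printed compounds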
Torsin-1A (Homo sapiens) [9] = molecular target: Torsin-1A (Homo sapiens) (UniProt O14656); assay: TOR1A wild-type binding on microarray – cell lysate, small-molecule microarray, lysate, 635/667 nm, primary screen (AID 1149); settings: COS7 hTOR1A-WT lysate, 635 nm fluorescence, higher = more signal
Torsin-1A (Homo sapiens) [10] = molecular target: Torsin-1A (Homo sapiens) (UniProt O14656); assay: torsin A mutant lysate binding on microarrays – cell lysate, small-molecule microarray, COS7 lysate, 635/667 nm fluorescence, primary screen (AID 1150); settings: COS7 hTOR1A mutant lysate, 635 nm fluorescence, higher = more signal;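 note: score pools 667 nm emission and signal to noise measuring lysate protein binding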
[11] = test system: Sonic hedgehog protein (Shh); assay: Sonic hedgehog microarray binding compounds – biochemical, small-molecule microarray, 635/667 nm fluorescence, primary screen (AID 1151); settings: 635 nm fluorescence, higher = more signal;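 note: Shh protein binding to compounds spotted on small-molecule microarray slides; score combines spot fluorescence intensity with signal-to-noise across triplicate slides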
[12] = optical density shifts of acrAB sulA E. coli – strain DRC41, OD650, 48 h, E. coli filamentation inducer project, primary screen (AID 1152); settings: higher = more signal, called active from +8 up or from −8 down;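 note: E. coli MC1000 strain DRC41 lacking acrAB efflux pump and sulA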
[13] = probe aLefty1 binding on compound microarray – biochemical, small-molecule microarray, 635/667 nm fluorescence, primary screen (AID 1153); settings: higher = more signal;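 note: score merges spot fluorescence with signal-to-noise ratio from the scanned slide images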
[14] = plasmodial surface anion channel blockers, osmotic lysis – cell-based, P. falciparum Indochina, OD700, 1 h, primary screen (AID 1154); settings: P. falciparum Indochina infected RBC osmotic lysis, higher = more signal, called active from +8 up or from −8 down
[15] = plasmodial surface anion channel blockers, osmotic lysis – cell-based, P. falciparum Indochina, OD700, 2 h, primary screen (AID 1155);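 note: lysis reports solute entry through the parasite surface anion channel PSAC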; settings: P. falciparum Indochina infected erythrocytes, higher = more signal, called active from +8 up or from −8 down
[16] = changes in parasitized red cell lysis, either direction – P. falciparum Indochina, OD700, 3 h, PSAC antagonist project, primary screen (AID 1156); settings: P. falciparum-infected erythrocytes, osmotic lysis, higher = more signal, called active from +8 up or from −8 down
[17] = plasmodial surface anion channel blockers, osmotic lysis – cell-based, P. falciparum Indochina, OD700, 18 h, primary screen (AID 1157); settings: P. falciparum Indochina infected erythrocytes, osmotic lysis OD700, 18 h; higher = more signal, called active from +8 up or from −8 down
[18] = S6 kinase pathway phospho-S6 level changes – cell-based, A549, cytoblot, luminescence, serum-stimulated, primary screen (AID 1158); settings: 5 h, higher = more signal;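 note: serum-stimulated A549 lung adenocarcinoma cells; signal is phosphorylated S6 detected by cytoblot immunostaining with HRP secondary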
[19] = molecular target: NADPH oxidase 2 (Homo sapiens) (UniProt P04839); assay: compounds shifting NOX2 Amplex Red fluorescence – cell-based, HEK293-NOX2, PMA-stimulated, NOX inhibitor project, primary screen (AID 1159); settings: 45 min, higher = more signal, called active from +8 up or from −8 down; note: test concentration not given here
[20] = molecular target: NADPH oxidase 4 (Homo sapiens) (UniProt Q9NPH5); assay: compounds shifting NOX4 Amplex Red fluorescence – cell-based, HEK293-NOX4, tetracycline-induced, NOX inhibitor project, primary screen (AID 1160); settings: HEK293-NOX4, Amplex Red H2O2 fluorescence, 45 min; higher = more signal, called active from +8 up or from −8 down
Sequence of NADPH oxidase 4 (Homo sapiens) (Q9NPH5 whole entry, looked up): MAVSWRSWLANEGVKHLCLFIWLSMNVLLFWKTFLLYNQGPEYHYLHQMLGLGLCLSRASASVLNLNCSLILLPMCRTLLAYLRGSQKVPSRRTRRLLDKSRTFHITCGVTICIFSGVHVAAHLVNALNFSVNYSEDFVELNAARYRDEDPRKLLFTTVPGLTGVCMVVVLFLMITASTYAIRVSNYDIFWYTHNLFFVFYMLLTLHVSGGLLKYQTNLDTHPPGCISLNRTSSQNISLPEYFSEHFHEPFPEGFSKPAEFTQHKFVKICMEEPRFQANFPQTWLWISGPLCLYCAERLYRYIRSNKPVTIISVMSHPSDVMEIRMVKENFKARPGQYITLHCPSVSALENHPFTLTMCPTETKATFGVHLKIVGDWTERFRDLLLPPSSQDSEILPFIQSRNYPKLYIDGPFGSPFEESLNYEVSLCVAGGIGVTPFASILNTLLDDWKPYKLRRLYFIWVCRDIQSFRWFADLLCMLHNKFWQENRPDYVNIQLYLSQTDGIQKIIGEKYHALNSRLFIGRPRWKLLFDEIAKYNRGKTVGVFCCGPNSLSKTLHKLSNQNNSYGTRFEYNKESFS

Sequence of Luciferin 4-monooxygenase (Photinus pyralis) (P08659 whole entry, looked up): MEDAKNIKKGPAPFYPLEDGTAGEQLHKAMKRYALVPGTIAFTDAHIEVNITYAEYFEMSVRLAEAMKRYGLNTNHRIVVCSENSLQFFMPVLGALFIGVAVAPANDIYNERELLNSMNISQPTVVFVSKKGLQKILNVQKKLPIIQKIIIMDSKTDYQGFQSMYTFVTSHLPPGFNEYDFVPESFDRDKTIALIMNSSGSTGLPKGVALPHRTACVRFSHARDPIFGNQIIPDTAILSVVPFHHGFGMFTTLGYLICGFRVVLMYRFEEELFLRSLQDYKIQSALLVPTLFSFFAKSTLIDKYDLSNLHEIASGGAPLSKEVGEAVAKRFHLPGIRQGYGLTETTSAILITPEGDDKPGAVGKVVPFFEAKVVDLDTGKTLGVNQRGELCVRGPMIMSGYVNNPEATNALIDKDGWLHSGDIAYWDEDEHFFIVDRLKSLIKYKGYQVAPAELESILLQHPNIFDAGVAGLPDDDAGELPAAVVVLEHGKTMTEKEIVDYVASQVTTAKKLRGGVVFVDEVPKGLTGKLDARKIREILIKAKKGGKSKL
Sequence of Torsin-1A (Homo sapiens) (O14656 whole entry, looked up): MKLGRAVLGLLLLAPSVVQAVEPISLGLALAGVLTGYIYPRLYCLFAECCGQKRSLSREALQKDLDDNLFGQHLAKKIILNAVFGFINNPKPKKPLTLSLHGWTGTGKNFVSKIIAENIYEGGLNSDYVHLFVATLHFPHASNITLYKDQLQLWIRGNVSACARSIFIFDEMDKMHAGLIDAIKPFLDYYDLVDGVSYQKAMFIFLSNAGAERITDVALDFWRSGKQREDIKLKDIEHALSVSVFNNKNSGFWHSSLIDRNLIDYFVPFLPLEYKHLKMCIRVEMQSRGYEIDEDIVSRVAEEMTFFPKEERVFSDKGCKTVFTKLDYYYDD
Sequence of NADPH oxidase 2 (Homo sapiens) (P04839 whole entry, looked up): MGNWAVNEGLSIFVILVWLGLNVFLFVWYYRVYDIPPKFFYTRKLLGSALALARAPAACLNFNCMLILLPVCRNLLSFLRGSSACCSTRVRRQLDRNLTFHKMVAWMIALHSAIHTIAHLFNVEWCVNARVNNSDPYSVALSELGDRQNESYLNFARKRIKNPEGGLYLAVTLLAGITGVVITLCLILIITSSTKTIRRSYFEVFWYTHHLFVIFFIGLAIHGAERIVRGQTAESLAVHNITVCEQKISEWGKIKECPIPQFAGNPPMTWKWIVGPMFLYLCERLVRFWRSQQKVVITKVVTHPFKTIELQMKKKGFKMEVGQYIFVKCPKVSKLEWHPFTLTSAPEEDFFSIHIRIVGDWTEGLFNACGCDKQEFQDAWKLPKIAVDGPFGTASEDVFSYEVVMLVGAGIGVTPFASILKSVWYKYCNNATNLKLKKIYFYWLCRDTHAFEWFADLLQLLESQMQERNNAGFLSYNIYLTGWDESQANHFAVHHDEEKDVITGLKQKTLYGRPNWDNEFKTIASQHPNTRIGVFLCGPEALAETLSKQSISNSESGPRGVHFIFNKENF
Sequence of Streptavidin (Streptomyces avidinii) (P22629 whole entry, looked up): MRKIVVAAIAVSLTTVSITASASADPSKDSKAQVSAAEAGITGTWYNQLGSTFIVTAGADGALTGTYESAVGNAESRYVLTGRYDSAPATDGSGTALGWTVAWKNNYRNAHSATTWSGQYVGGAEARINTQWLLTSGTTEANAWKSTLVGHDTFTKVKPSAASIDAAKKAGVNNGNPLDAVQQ

SMILES | composite z-score [1] | z-score [2] | composite z-score [3] | z-score [4] | z-score [5] | z-score [6] | composite z-score [7] | composite z-score [8] | composite z-score (Torsin-1A (Homo sapiens) [9]) | composite z-score (Torsin-1A (Homo sapiens) [10]) | composite z-score [11] | z-score [12] | composite z-score [13] | z-score [14] | z-score [15] | z-score [16] | z-score [17] | z-score [18] | z-score [19] | z-score [20]
C=CCOC(=O)[C@H]1[C@@H]2C(=O)O[C@@H](c3ccccc3)[C@@H](c3ccccc3)N2[C@@H](c2ccc(OCCOC(=O)[C@H]3C[C@H]4C(=O)N5CCC[C@H]5C(=O)N4[C@H]3c3cccc(OCCO)c3)cc2)[C@]12C(=O)Nc1ccccc12 | 0.828 | -1.23 (inactive) | 0.135 | -2.03 (inactive) | 1.22 (inactive) | -0.378 (inactive) | -0.0186 | -0.0849 | 0.292 | 1.54 | 1.18 | 1.18 (inactive) | -0.106 | 5.04 (inactive) | 1.7 (inactive) | -0.158 (inactive) | 0.741 (inactive) | -0.0338 | 2.26 (inactive) | 1.57 (inactive)
COc1ccc(CCNC(=O)[C@@]2(Sc3ccc(C)cc3)CC(=O)N(Cc3ccccc3)[C@@H]2c2ccc(CO)cc2I)cc1 | -0.0265 | -0.707 (inactive) | -0.221 | -1.9 (inactive) | 1.13 (inactive) | 1.72 (inactive) | -0.225 | -0.24 | 0.272 | 0.192 | -0.631 | 1.15 (inactive) | -0.321 | 12.6 (active) | 1.57 (inactive) | 0.0585 (inactive) | 0.572 (inactive) | -0.262 | 1.82 (inactive) | -1.14 (inactive)
C=CCNC(=O)[C@H]1[C@@H]2C(=O)O[C@@H](c3ccccc3)[C@@H](c3ccccc3)N2[C@@H](c2ccccc2OCCO)[C@]12C(=O)N(C(=O)OCCOC)c1ccc(C#CCCO)cc12 | 0.958 | -1.66 (inactive) | 0.641 | -3.68 (inactive) | 0.472 (inactive) | 3.22 (inactive) | 0.876 | 0.561 | 1.02 | 0.546 | 0.861 | 1.4 (inactive) | 1.12 | 2.84 (inactive) | 1.32 (inactive) | -0.383 (inactive) | 0.875 (inactive) | 0.0195 | 1.74 (inactive) | 1.42 (inactive)
COc1ccc([Si](C)(C)[C@H]2[C@H](CCO)O[C@@]3(C(=O)N(Cc4ccc(N5C(=O)c6cccc7cccc5c67)cc4)c4ccccc43)[C@@H]2C)cc1 | 0.796 | -0.558 (inactive) | -0.158 | -6.16 (inactive) | 0.399 (inactive) | -1.05 (inactive) | 0.338 | -0.101 | -0.294 | -0.124 | -0.0681 | 1.19 (inactive) | -0.147 | 3.64 (inactive) | 2.29 (inactive) | -0.273 (inactive) | 1.23 (inactive) | 1.63 | 0.469 (inactive) | 0.821 (inactive)
C=CCC(OC(C)=O)[C@@H]1[C@@H](N(Cc2cccc3ccccc23)C(=O)c2cccc3ccccc23)c2cc(OCCCO)ccc2N1C(=O)Cc1ccc(OC)cc1 (stereo not given in full) | 0.655 | -0.378 (inactive) | -0.0589 | -3.55 (inactive) | 1.47 (inactive) | -0.876 (inactive) | 0.228 | -0.179 | -0.0507 | 0.274 | 0.234 | 2.86 (inactive) | 0.0945 | 2.59 (inactive) | -0.227 (inactive) | -0.0889 (inactive) | -0.618 (inactive) | 1.5 | 0.295 (inactive) | -0.783 (inactive)
CC(C)C(CO)N1C(=O)[C@@H]2[C@H]3C(=O)OCC=C[C@H]3OC23C=CCN(Cc2ccccc2)C(=O)[C@@H]13 (stereo not given in full) | -1.06 | -0.511 (inactive) | -0.353 | -0.524 (inactive) | 0.325 (inactive) | 0.559 (inactive) | -1.32 | -0.195 | -0.411 | -1.02 | 0.565 | 1.64 (inactive) | -0.268 | 0.379 (inactive) | -0.0407 (inactive) | 1.32 (inactive) | -0.16 (inactive) | -0.257 | 1.5 (inactive) | 0.118 (inactive)
Cc1ccc(N2C(=O)c3ccccc3[C@](C)(C(=O)NC3CC3)[C@@H]2c2ccc(CO)cc2)nc1 | 0.618 | -1.5 (inactive) | 0.119 | 0.0401 (inactive) | -0.619 (inactive) | -0.732 (inactive) | -0.468 | 0.0053 | 0.141 | 1.06 | 0.496 | 1.3 (inactive) | -0.0162 | 0.262 (inactive) | -0.236 (inactive) | 0.151 (inactive) | -0.0411 (inactive) | 0.199 | -0.712 (inactive) | 0.504 (inactive)
C[N+](C)(C)CCCC[C@@H]1NC(=O)[C@H]2C[C@@H](C(=O)NCCCCCN)[C@@H](c3cccc(OCCO)c3)N2C1=O | 1.1 | -0.714 (inactive) | 0.165 | -1.18 (inactive) | 0.0124 (inactive) | -1 (inactive) | 1.04 | 0.147 | 0.918 | 1.7 | -0.197 | 2.36 (inactive) | 0.857 | 1.76 (inactive) | 0.858 (inactive) | -1.26 (inactive) | 0.57 (inactive) | -0.0325 | 1.03 (inactive) | -0.833 (inactive)
